Test [1] in a line: inhibitors of TNFa-induced NFkB p65 translocation, primary screen, imaging, HUVEC, MLSMR starter and 10KST1 sets (AID 438;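 active means inhibition above 20% together with a positive visual image hit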;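 further: compound added about 3h40 before a 20 min TNFalpha stimulation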;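 on inhibition: signal is the nuclear over cytoplasmic p65 intensity ratio per well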). The conditions noted are these: HUVEC TNFa-induced p65 nuclear translocation; cell count: measured here: nuclei count (cytotoxicity indicator), at 2.08 µM; inhibition: at 2 µM, stronger effect = higher value, 0% TNFa-plus-vehicle, 100% no-TNFa wells.
Test [2] can be described thus: inhibitors of mutant huntingtin aggregation, primary screen, imaging, exon1htt(103Q)mCFP cells, high-content imaging (AID 483;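 active means visual image review flags a hit and inhibition of aggregation exceeds 20%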;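 further: compound exposure lasted 3 days before fixation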;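 on nuclei count: percent of the per-plate median nuclei count of sample wells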). The conditions noted are these: exon1htt(103Q)mCFP cell line, aggregate imaging, at 2 µM; inhibition of aggregation: stronger effect = higher value; nuclei count: measured here: cell count, toxicity.
Test [3] can be described thus: inhibitors of E-selectin induction by TNFa, primary screen, imaging, HUVEC, immunofluorescence, MLSMR starter and 10KST1 sets (AID 487;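 active means visually confirmed hit in the image check and inhibition above 20%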;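 on inhibition: signal is fraction of cell area covered by stained E-selectin grains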;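 on nuclei count: 100% = median nuclei count of all wells on the same plate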). The note with it: HUVEC TNFalpha-induced E-selectin immunofluorescence imaging, at 2 µM; inhibition: stronger effect = higher value; nuclei count: measured here: cell number, toxicity.
Test [4] addresses Voltage-gated potassium channel subunit beta-2 (Rattus norvegicus) (UniProt P62483). The experiment in a line: KvBeta enzyme negative modulators, primary screen, biochemical, NADPH fluorescence (AID 622;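 active means fluorescence slope higher than the sample average by over 3 SD, cut at about -0.22 in these data, passing the limit was not always enough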;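 further: slope of raw intensity against log time taken from 70 to 1610 s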). The note with it: recombinant KvBeta, 4-cyanobenzaldehyde reduction, at 10 µM, stronger effect = higher value.
The target is the same in test [5]. The experiment in a line: KvBeta positive modulators, primary screen, biochemical, NADPH fluorescence (AID 623;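 active means NADPH fluorescence slope more negative than the mean of all samples by about 3 SD, 99.7% confidence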;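 further: fluorescence intensity change per second fitted from 20 to 320 s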). The note with it: Recombinant KvBeta, NADPH fluorescence decrease slope, 10 min; at 10 µM; stronger effect = lower value.
Test [6] has as its target Alpha-2C adrenergic receptor (Homo sapiens) (UniProt P18825). Briefly: modulators of alpha2C/GIRK thallium flux, primary screen, cell-based, HEK293 alpha2C/GIRK1/2 (AID 624).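 Further: slope of fluorescence ratio to pre-addition baseline per second over 15 to 24 s.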 The note with it: thallium flux BTC fluorescence, at 10 µM, actives lie on both sides.
Test [7] is described as follows: inhibitors of Sendai virus-induced IRF3 signaling, primary screen, TLR/RLR signaling modifier project, cell-based, Sendai virus stimulus, luciferase, 10K MLSCN set (AID 602276;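 active means inhibition at or above 50% at 10 µM; inactive means inhibition below 50%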;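 further: firefly luciferase from ISG56 promoter only with Renilla not read in this screen; 0% = Sendai virus plus DMSO and 100% = medium plus DMSO without virus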). The note with it: HEK293 RL24 IRF3 luciferase reporter, at 10 µM, stronger effect = higher value. (In general: Reporter assays use an easily measured gene product as a stand-in for the process of interest.)

Test [8] is described as follows: inhibitors of poly I:C-induced TLR3 signaling, primary screen, cell-based, poly I:C stimulus, luciferase, 10K MLSCN set (AID 602277;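 active means inhibition of the reporter signal at or above 50%; inactive means inhibition below 50%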). The conditions noted are these: HEK293-TLR3 RL24 IRF3 luciferase reporter, at 10 µM, stronger effect = higher value.

The source made the active and inactive calls.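 How the source made its calls, unless noted: active means fluorescence slope after compound addition differing from the mean of all screened samples at 99.7% confidence, in either direction; inactive means the rest.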

In general, inhibition refers to the drop in the measured response relative to a control, in per cent.

Sequence of Voltage-gated potassium channel subunit beta-2 (Rattus norvegicus) (P62483 whole entry, looked up): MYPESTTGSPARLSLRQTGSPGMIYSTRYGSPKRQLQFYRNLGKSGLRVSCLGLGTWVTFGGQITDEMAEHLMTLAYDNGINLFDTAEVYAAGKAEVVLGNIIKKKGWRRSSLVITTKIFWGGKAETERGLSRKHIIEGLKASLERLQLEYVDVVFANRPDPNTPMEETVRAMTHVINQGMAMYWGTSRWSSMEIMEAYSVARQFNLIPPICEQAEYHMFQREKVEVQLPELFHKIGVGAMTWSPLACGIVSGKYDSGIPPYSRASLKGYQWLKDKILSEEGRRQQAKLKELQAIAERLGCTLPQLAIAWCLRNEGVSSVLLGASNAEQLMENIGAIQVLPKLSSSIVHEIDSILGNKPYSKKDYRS
Sequence of Alpha-2C adrenergic receptor (Homo sapiens) (P18825 whole entry, looked up): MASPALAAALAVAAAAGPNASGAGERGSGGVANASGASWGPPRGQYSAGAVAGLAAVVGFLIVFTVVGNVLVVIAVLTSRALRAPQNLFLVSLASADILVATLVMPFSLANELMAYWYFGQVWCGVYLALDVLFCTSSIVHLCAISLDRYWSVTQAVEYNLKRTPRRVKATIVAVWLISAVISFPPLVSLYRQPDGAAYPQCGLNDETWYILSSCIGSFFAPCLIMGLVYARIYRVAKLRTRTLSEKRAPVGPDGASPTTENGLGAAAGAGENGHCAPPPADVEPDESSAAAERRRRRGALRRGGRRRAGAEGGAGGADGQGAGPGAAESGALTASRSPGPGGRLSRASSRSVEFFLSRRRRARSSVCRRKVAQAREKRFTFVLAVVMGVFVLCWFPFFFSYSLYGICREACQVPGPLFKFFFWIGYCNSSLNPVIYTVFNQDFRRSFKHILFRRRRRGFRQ

Regarding `Cc1cc(C)c(NC(=O)CSc2nnc(-c3ccncc3)n2Cc2ccco2)c(C)c1`, the cell count in test [1] came out at 412. Further, the inhibition was -5% (inactive) in test [1], -107% (inactive) in test [3], 5.1% (inactive) in test [7] and 10.2% (inactive) in test [8]. In addition, the inhibition of aggregation in test [2] is -19.2% (inactive). In addition, the nuclei count worked out at 111% in test [2] and 113% in test [3]. In test [4], the fluorescence slope was -0.335 (inactive). In addition, the NADPH fluorescence slope in test [5] was -3.5e-05 (inactive). Also, in test [6], the slope was 0.00447 (inactive).
On to `CC(C)[C@H](NC(=O)OC(C)(C)C)c1nnc(SCC(=O)Nc2ccc(Br)cc2)o1`, for which, in test [1], the cell count was 402. Also, the inhibition in test [1] is -6.7% (inactive); in test [3] it was -13.2% (inactive); in test [7] it was 2.98% (inactive); in test [8], 28.3% (inactive). Moreover, in test [2], the inhibition of aggregation is 6.5% (inactive). Besides, the nuclei count in test [2] came to 107%; in test [3], 130%. Further, in test [4], the fluorescence slope is -0.457 (inactive). For the same molecule, in test [5], the NADPH fluorescence slope was 2.2e-05 (inactive). Moreover, the slope in test [6] is 0.00396 (inactive).
Regarding `CCOC(=O)N1CCN(C(=O)CSCC(=O)Nc2nc(-c3ccc(OC)cc3)cs2)CC1`, the cell count in test [1] was determined as 450. For the same molecule, the inhibition is 2.7% (inactive) in test [1], 41.9% (inactive) in test [3], -14.1% (inactive) in test [7] and -24.6% (inactive) in test [8]. Also, the inhibition of aggregation in test [2] is -44% (inactive). The results for the nuclei count in test [2] and in test [3] were 54% and 91.3%, respectively. The fluorescence slope in test [4] was -0.425 (inactive). Also, in test [5], the NADPH fluorescence slope is -8.7e-05 (inactive). Moreover, the slope in test [6] is 0.00636 (inactive).
For `Cc1c(NC(=O)C2CCCCN2S(=O)(=O)c2ccc(Cl)cc2)c(=O)n(-c2ccccc2)n1C` (stereo not given), the cell count in test [1] is 699. The inhibition in test [1] is -4.2% (inactive); in test [3], 2% (inactive); in test [7], 9.42% (inactive); in test [8], -3.63% (inactive). The inhibition of aggregation in test [2] is -14.5% (inactive). In addition, the nuclei count in test [2] turned out to be 112%; in test [3], 109%. For the same molecule, the fluorescence slope in test [4] was -0.604 (inactive). Further, the NADPH fluorescence slope in test [5] was 1.8e-05 (inactive). For the same molecule, the slope in test [6] is 0.00694 (inactive).
As to `O=C(CCN1CCc2ccccc2C1)Nc1ccc2c(c1)OCO2`, the cell count in test [1] was 413. Further, the inhibition in test [1] is 2.9% (inactive); in test [3] it was -84.4% (inactive); in test [7], 6.95% (inactive); in test [8] it was 14.1% (inactive). In test [2], the inhibition of aggregation was 14.5% (inactive). In addition, the nuclei count in test [2] worked out at 96.1%; in test [3] it was 110%. Moreover, in test [4], the fluorescence slope was -0.542 (inactive). For the same molecule, in test [5], the NADPH fluorescence slope is -1.3e-05 (inactive). Moreover, the slope in test [6] is 0.00425 (inactive).
`O=C(CSc1nnc(Cc2cc(=O)[nH]c(=O)[nH]2)n1-c1ccccc1)NCC1CCCO1` (stereo not given): the cell count in test [1] came out at 398. The inhibition in test [1] is 1.1% (inactive); in test [3] it was 5.7% (inactive); in test [7] it was 10.3% (inactive); in test [8], 21.2% (inactive). For the same molecule, the inhibition of aggregation in test [2] was -3.9% (inactive). Moreover, the results for the nuclei count in test [2] and in test [3] were 110% and 102%, respectively. Besides, in test [4], the fluorescence slope was -0.373 (inactive). Moreover, in test [5], the NADPH fluorescence slope was 3.5e-05 (inactive). Further, the slope in test [6] was 0.00598 (inactive).
Regarding `COC(=O)c1ccc(NC2(C#N)C(=O)Nc3ccccc32)cc1` (stereo not given), the cell count in test [1] was 246. Moreover, the inhibition in test [1] was 7.6% (inactive); in test [3], -208% (inactive); in test [7], 19% (inactive); in test [8], 8.66% (inactive). The inhibition of aggregation in test [2] was 15% (inactive). Also, the nuclei count was 95.5% in test [2] and 116% in test [3]. Besides, the fluorescence slope in test [4] was -0.408 (inactive). Besides, the NADPH fluorescence slope in test [5] was -1.9e-05 (inactive). Further, the slope in test [6] was 0.00466 (inactive).
In the case of `COc1ccc(Cc2noc(-c3ccc(C)cc3)n2)cc1`, the cell count in test [1] turned out to be 488. Also, the inhibition was 12.1% (inactive) in test [1], -304% (inactive) in test [3], -38% (inactive) in test [7] and -135% (inactive) in test [8]. Besides, in test [2], the inhibition of aggregation is -0.3% (inactive). Also, the nuclei count in test [2] is 104%; in test [3], 138%. Moreover, the fluorescence slope in test [4] is -0.366 (inactive). Besides, in test [5], the NADPH fluorescence slope is 3.7e-05 (inactive). Moreover, the slope in test [6] is 0.00509 (inactive).
Take `Cn1c(=O)c2c(nc(CN3CCCCC3)n2CCc2ccccc2)n(C)c1=O`: the cell count in test [1] worked out at 363. In addition, the inhibition in test [1] is -1% (inactive); in test [3], -3.5% (inactive); in test [7] it was -6.67% (inactive); in test [8], -8.47% (inactive). Further, the inhibition of aggregation in test [2] is -29.9% (inactive). Further, the nuclei count in test [2] turned out to be 79%; in test [3], 158%. Besides, the fluorescence slope in test [4] is -0.572 (inactive). Besides, in test [5], the NADPH fluorescence slope is -1.3e-05 (inactive). Also, the slope in test [6] is 0.00323 (inactive).
For `COC(=O)c1c(NC(=O)CSc2nnnn2C)sc(C)c1C`, the cell count in test [1] worked out at 446. Further, the inhibition was -0.5% (inactive) in test [1], 30.9% (inactive) in test [3], -19% (inactive) in test [7] and -14.9% (inactive) in test [8]. In addition, in test [2], the inhibition of aggregation is -4.7% (inactive). Further, the nuclei count is 95.6% in test [2] and 101% in test [3]. For the same molecule, the fluorescence slope in test [4] is -0.374 (inactive). Also, in test [5], the NADPH fluorescence slope is -3.1e-05 (inactive). Also, in test [6], the slope is 0.00478 (inactive).

Source of the values: PubChem BioAssay.
